Over roughly 59,000 sequences, the read-out has its median near -0.00055; the lowest 2% begin near -2. Many of the other results were omitted from the sample, so the lowest values are more common in it than they were.
Assay: Identification of proteins required for the processing of the EWS-FLI1 nascent transcript;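 note: robust z of luciferase light less the median z of siRNAs with the same seed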
Settings: TC32 Ewing sarcoma NR0B1-luc vs CMV-luc (EWS-FLI1 target promoter against control promoter), 48 h; screened at 20 nM (by protocol)
Experimental: Ewing sarcoma (ES) cells depend on the EWS-FLI1 fusion transcription factor for cell survival. Using an assay of EWS-FLI1 activity and genome-wide siRNA screening we have identified proteins required for the processing of the EWS-FLI1 nascent transcript. Parallel genome-wide siRNA-mediated RNAi screens were conducted in Ewing sarcoma TC32 cell lines expressing a luciferase (luc) reporter protein driven by either the promoter of the EWS-FLI1 target gene NR0B1 (TC32-NR0B1-luc) or the CMV promoter (TC32-CMV-luc). Luciferase activity was assessed 48 hours post siRNA-transfection.
Twenty microl of serum-free media containing Lipofectamine RNAiMax (0.05 microl) was added to wells containing siRNA (0.8 pmol). Lipid and siRNA were allowed to complex for 45 min at ambient temperature before addition of 600 cells in RPMI-1640, 20% FBS to yield final transfection mixtures containing 20 nM siRNA in RPMI-1640, 10% FBS. Luciferase expression was measured using OneGlo (Promega, Madison, WI). The genome-wide screening campaign was conducted using Ambion's human genome library version 4.1 (Ambion, Austin TX). This library targets approximately 21000 human genes, three siRNAs per gene. Each siRNA is arrayed in an individual well of a 384-well plate. Parallel transfections were conducted in TC32-NR0B1-luc and TC32-CMV-luc cell lines and luciferase expression (OneGlo, Promega) was assayed 48 h later on a PerkinElmer Envision 2104 Multilabel plate reader (PerkinElmer, Waltham, MA). Qiagen's AllStars Negative control was incorporated on all screening plates for normalization (16 wells per plate). Qiagen, Germantown, MDsiGL4 was incorporated as a positive transfection control (16 wells per plate) on all plates. […] The raw luciferase data for the NR0B1- and CMV-luc screens were normalized and z-score-MAD transformed using standard methods (Chung et al., 2008). The miRNA-like seed sequence of every siRNA was determined and the median z-score for all siRNA sequences with the same seed sequence was calculated. This z-score was subtracted from the z-score associated with each siRNA with that seed sequence to generate a seed-adjusted z-score value (Z) that was used when the results for the three siRNAs corresponding to each gene were compared (Marine et al., 2012)

Sequence | seed-corrected z-score
UCCUUUAACAACAAGUUGU against IL10 | -0.0724
AUCGUAACAAGAAAGUUCC against RNF17 | 1.39
AAUCUUCGUAAGACUAUCC against C9orf50 | -2.07
UCCACGAAUAGCAAGUUGC against H2AFZ | 0.129
UCAUAAGUCAGGGUAUGCC against MPTX1 | -3.31
GCUUGCACGACUCACAGAC against DEFB105A | 1.34
UUCAAUUCCAGCAACAUAA against CLDND1 | -0.35
UGUAGCAUGACCGUCUUCC against LINC00239 | -0.84
AAAACUUCACCUUAUACUC against SDF4 | -0.483
AAUACGAUGACAAUAAGGC against FAM200A | -0.251
AAUGAUCACACCUAAGCCC against USH2A | -3.89
UACUGGUCAAUCGCUGUUC against CEP192 | -0.996
UAUGUUGGUGCUCAUACUC against MED11 | 0.678
AGAUUUAUAAUAAUCCCAC against C11orf72 | 0.747
AAUCUCACAACAGUUAUGG against MTMR8 | 0.0648
UUCUUGAUCAUCAUUCACC against SLC7A6OS | 0.569
AUAUGCUUCACAGUUCUAG against MMP1 | -2.83
UCUUAGUUUCCAACGAUCC against SZT2 | -0.791
AUAGGUUCCUGUCUGUUGG against PYCRL | 0.415
AUCUUGUUCCGCAUGGUCU against AMOTL2 | 0.501
UUGAGUAUUCCGCUCGGGC against EDAR | -0.0352
AUCGGUAAGAUCCUAAUGG against VPS13A | 0.281
AAAAGAUGCCCAUUCAUUG against DCDC2C | 1.89

Sequence | seed-corrected z-score
UAGUGUAAUUGGUCUAACC against POGZ | 0.928
UCUGUGGUGAUGAACACUC against OR5J2 | -1.13
UUAUCUAUACAAAGCAGAC against KLRC3 | -0.377
UCUCAGGAUAGGAACCACC against SPRR2G | -0.114
UUUUCCUUAAUUAACGGCA against DTYMK | -0.22
UCUUCAAUAAUGAUCUCCU against MRI1 | 0.722
UACGUAGAUUUGGAAUUCC against ACO1 | 0.682
UCUAGGCUCAGGAAGUUCU against AP5S1 | -1.09
UCUGCUACUCCAUUGAUCU against TRMT12 | -1.63
AAGCGGUUAACGAAAAGGC against SLC2A1 | 1.37
AAUGGUAAACUUGAUUUCA against TP53I11 | 0.091
UCUCGUUUAUCUACAUCUC against AUTS2 | 0.181
ACAGCUACCACAAAUGCAG against NDUFB3 | 1.34
UUCAGGAUCGCGGUUAUCA against OR4X2 | 0.269
UUCAGGACGAUCUUGACAG against CHRDL2 | -0.237
UAAUCAUCCCGACCAACGC against P2RY10 | -0.625
AUAGGUGAGACGGAGGCUC against VASN | 0.00423
UUCCGUUUAAUUUCAACUG against BRCA2 | 0.32
AGACUGAUGGUAGUGGUGG against PRRT1 | -0.57
UGACGUACCAGCACUGCGU against ADM2 | -13.6
UAUCAUAUGAUGCAUAAGC against ANGPTL5 | 0.711
UCAGGUAGCAGAGUACUGC against IL22RA1 | -0.631
AUAGGUGCGACUCUCAUCC against SYMPK | -2.35

Sequence | seed-corrected z-score
UUUGCAAUUGAGGUGAGGC against ANP32D | -0.262
UGGUGGUCCACCUUGUUAG against F13A1 | -1.25
ACGGUUUUUACAUCGAUUC against PTPRO | 0.657
UCUGGAAUAACGGUGCAGC against C15orf62 | -1.54
UCAAGCUUCACUUUCUUCC against DNAJC17 | 1.06
UGUUCUAUGAGGCAAGAUG against ZGRF1 | 0.286
UAGCAUACUAUUGUCCUGC against MRPL42 | 0.102
AGUACUACAAACCAAAUCC against FAM35A | -0.242
UAGUUUAACCUUGUCAUCC against CASC4 | -0.368
UUAACUGCAGGCUUAUACU against AKR1B1 | -1.42
AUUCGGAUUUGGGUCGUGC against PCDHGB2 | 0.36
AAUGGUCUUGUGAAUGGUC against LSM12 | -2.08
UUAGAGUCCAGAUUCAGGA against ST3GAL3 | 0.675
UCUGCUGAUAGCAAUGGGC against ZNF512B | -2.13
UCAGCAUCAACAUAAUGCG against TAS2R40 | -1.07
AUUCUUAUCCCAGCGGAGC against PGM2L1 | 0.162
UCUCGAUGAAGUCAAACAG against COPG1 | -2.97
UAGGUCGAAAGAACUCAGC against PEX3 | -0.0828
UGAUCUAUGAGUACGUCCG against SBNO1 | -0.107
UUUAUAGUUGGUUAGGUUC against EPB42 | -0.0918
AAACCUUCCAUUGUUGAGG against ACADVL | 0.629
UUUCGUUGGACUUACUUGG against SPP1 | -0.831
UCCGGUAAGACAUUCUCUG against EAPP | 0.402

Sequence | seed-corrected z-score
UCUAUGUCUCAGGUACUGC against CCDC15 | 0.12
AAGCUUUUUAUUGGAGUUC against ZNF852 | 1.01
AUAGGGAGCACUUGGGAGC against C20orf24 | -1.49
AAAGUGAUUCCCACAGCUG against CCS | 1.5
AGCAUUGUAAGUGACGUGC against KCNN2 | -2.24
ACAUCAACCACUACAGUGC against PCDHB7 | -0.314
AUUCGUAUGGUUCAUGUCC against PRPF8 | -2.88
UGACGAAAUAGUAGAAGUG against MOB3A | -0.387
AUUGAGUAUCACGUCAUCC against TTLL4 | -2.43
UGUCAUAUGGGCUUGCUCC against CEP250 | -0.255
UGUUUUUGAAGUUAGAUCU against LOC728999 | 1.08
UCAUGAACCCGAGCUCGAG against CD37 | -0.195
UUGUUUGCAGGUUCUACUU against DDX19B | -0.121
UCACUAAUAGGAUCUUCGC against RAB3GAP1 | 0.413
UACUUCUAUGUAGAGGUCC against AKIP1 | -0.138
UACCUCAUAGGAUAACACC against MPP4 | 0.19
UCUACUUCUGUGGAUACUC against TALDO1 | 0.332
UUGAUGGAUAGUCAUCACG against RBMX | -0.224
UGACAAAUCACUGUAUGUC against ZIM2 | -0.582
AUAGAUUAACCAUGUUUCC against KCNN3 | -0.34
UCUGGAUCGAGGAAGCGAG against GNLY | -2.28
UCCUGGUUCACCAAUUUCU against COL9A1 | -0.362
AUGCUAGUCAAAAGAAUCG against FBXO40 | 0.266

Sequence | seed-corrected z-score
AUAGCAGUCAACAUCGUAG against TMED3 | -2.8
UACAACAAUAGCCACAGCU against OR52W1 | -2.15
UAUUUCGAAAAUAAUCUCC against TMEM18 | -0.129
UAAAAUGUCUGACUCCUUG against CDKN1A | -0.147
UUAGGGAUGACGUGGGUGC against GRIN1 | -2.06
UUCCUUCCAGGACAUGAGC against MIR503HG | -2.21
UAUGGGUCUACCGUCACAC against MIOS | -1.14
AUAGUUGACAUUCCGAACC against CDK5RAP3 | 0.941
UGUUUUAACUGCUGUAUCC against RP9 | 0.734
UGGGAUCUAACUCCUUAGC against IFT172 | -2.76
AUUUGGACCAGUAUGCUUC against HNRNPH1 | -2.98
UGCUUUUAGAAAGUCCAUG against HAUS1 | -0.637
UACACUAGCAUUGCACUCC against ARHGEF19 | 0.989
UUCUUAACAUAGGGCAUGG against RRM2B | -0.284
UCUUUGAACAGGAUAAACC against HNRNPAB | 0.756
UCGCUGAUGAGGAUCUUCC against KCNA10 | -0.144
AAGGGUAUUGGGAUUGAGC against MAP3K13 | 0.023
UGACUUAUGAACAUCAAAG against KLHL31 | -1.09
UAAUCUAUUGAUAUGCUGG against SLC25A32 | 0.699
UAGGUCAGAAGCAACCUGC against C10orf111 | 2.42
GAUAGUUGUAGGGUGUGGC against NDUFA3P3 | 0.165
UGACUUGGCACAGUAUAUC against FAM83A | -0.413
UAGGUUAUGAAAUUAAUCA against MAP6D1 | -2.45

Sequence | seed-corrected z-score
AAGUCUUCAAGAUCUAUUC against FGL2 | 0.334
AUAGCUGCGAACAAAGGCC against ZNF404 | -6.09
UAUCGUAAAAUCACAUGAG against AMFR | 0.503
UAAUGGGCACGAAUGACGG against ST8SIA3 | 0.274
UAACAUCUUCGAACUGCGG against MAU2 | -1.35
UCGGAGAUCAGGCUAGUGG against TMEM82 | -2.03
UUUAGAGCGAGUGGUUAGC against PPHLN1 | 0.884
UUCCAGUUAAACUGUAGCC against LOC643770 | -2.78
UACUUGUUGAGUGUCUCAG against CXCR1 | -1.52
UCUGUUUCUCGCGCACUCG against COX7A1 | 0.0308
UUUGUUCUGGAUGCCCUGC against WARSP1 | 0.407
UUUAUCCUCAAAACUCUCC against C6orf10 | 0.952
ACAUGAUCCAUCCAAAUGC against CD163 | -0.0516
UUAAACUCAGGCUUUGGUC against HABP4 | -1.03
AAAGGUACUUUACCAGAUG against MTX2 | 0.416
UAUUGUGAUAUAGGCACCG against WDR26 | -1.57
UUCAGUACCAGGCUGGGUG against COMT | 0.499
UCUCUUUUAGGUGGUUUGG against RNPS1P1 | -2.12
